Data: PubChem BioAssay AID1159580 (chemical genetic matrix, 2015)
Several values for one entry are separate records, joined by “and”; a condition that tells them apart may be missing. Equal values may be shown once. Among all 5,500 compounds or so, about 2,000 (36%) were called active. Not shown: some 18% with an inconclusive outcome. Cut-off read from the data, not from the text of the source: active = normalized growth mostly below about 0.91 (no sharp cut-off); inconclusive = no clear call, values can overlap the other calls; inactive = mostly above about 0.92. Some of the results follow. Where a SMILES comes first, the peptide text is derived from it. Bridges are numbered along the chain shown (N, C = ends). [ ]: non-standard residue; d: D form. The star is where a group is joined. ξ: configuration not given here. ξDab(CH2SO3H) = NC(CCNCS(=O)(=O)O)C(=O)O; Heptanoyl(6-Me) = CC(C)CCCCC(=O)*; Dab = NCC[CH](N)C(=O)O

Assay: chemical genetic growth profiling, strain panel (AID 1159580);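 note: tested at 20 µM; growth read once vehicle control cultures reached saturation at 30 °C; 1 = growth at the plate median or of vehicle wells; lower values mean less growth of the strain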
Conditions: S. cerevisiae deletion strains, growth OD

Measured: normalized growth

CCC(C)C1NC(=O)C(CCNCS(=O)(=O)O)NC(=O)C(NC(=O)C(CCNCS(=O)(=O)O)NC(=O)C(NC(=O)C(CCNCS(=O)(=O)O)NC(=O)CCCCC(C)C)C(C)O)CCNC(=O)C(C(C)O)NC(=O)C(CCNCS(=O)(=O)O)NC(=O)C(CCNCS(=O)(=O)O)NC(=O)C(C(C)CC)NC1=O (stereo unspecified) ({Heptanoyl(6-Me)}-[ξDab(CH2SO3H)]T[ξDab(CH2SO3H)][Dab][ξDab(CH2SO3H)]II[ξDab(CH2SO3H)][ξDab(CH2SO3H)]T; lactam 4-C; configuration not given here)
inactive: locus YAL013W, strain DEP1, active compounds read low 1 | locus YAL021C, strain ccr4, active compounds read low 0.93 | locus YAL026C, strain drs2, active compounds read low 0.989 | locus YAL030W, strain snc1, active compounds read low 0.99 | locus YBL061C, strain skt5, active compounds read low 0.981 | locus YBR009C, strain hhf1, active compounds read low 0.971 | locus YBR021W, strain FUR4, active compounds read low 1.02 | locus YBR023C, strain chs3, active compounds read low 0.985 | locus YBR171W, strain sec66, active compounds read low 0.995 | locus YBR229C, strain ROT2, active compounds read low 0.987 | locus YBR231C, strain swc5, active compounds read low 1 | locus YBR279W, strain paf1, active compounds read low 1 | locus YCL011C, strain gbp2, active compounds read low 0.996 | locus YCL016C, strain dcc1, active compounds read low 0.994 | locus YCL029C, strain bik1, active compounds read low 0.955 | locus YCL061C, strain MRC1, active compounds read low 0.996 | locus YCL069W, strain vba3, active compounds read low 0.978 | locus YCR088W, strain abp1, active compounds read low 0.976 | locus YDL005C, strain med2, active compounds read low 1.01 | locus YDL035C, strain GPR1, active compounds read low 0.989 | locus YDL040C, strain nat1, active compounds read low 0.972 | locus YDL074C, strain BRE1, active compounds read low 1 | locus YDL101C, strain DUN1, active compounds read low 0.992 | locus YDL134C, strain PPH21, active compounds read low 0.993 | locus YDL185W, strain tfp1, active compounds read low 0.935 | locus YDL192W, strain arf1, active compounds read low 0.965 | locus YDR001C, strain nth1, active compounds read low 0.992 | locus YDR069C, strain doa4, active compounds read low 0.961 | locus YDR101C, strain arx1, active compounds read low 0.983 | locus YDR137W, strain rgp1, active compounds read low 1.03 | locus YDR150W, strain NUM1, active compounds read low 0.97 | locus YDR159W, strain sac3, active compounds read low 0.95 | locus YDR162C, strain NBP2, active compounds read low 0.98 | locus YDR195W, strain ref2 0.946 | locus YDR297W, strain sur2, active compounds read low 0.998 | locus YDR318W, strain mcm21, active compounds read low 0.956 | locus YDR334W, strain swr1, active compounds read low 0.959 | locus YDR335W, strain msn5, active compounds read low 0.984 | locus YDR388W, active compounds read low 0.972 | locus YDR392W, strain spt3, active compounds read low 1.02 | locus YDR502C, strain sam2, active compounds read low 0.976 | locus YEL003W, strain gim4, active compounds read low 0.996 | locus YEL037C, strain rad23, active compounds read low 0.969 | locus YEL061C, strain CIN8 (second series), active compounds read low 0.978 | locus YEL061C, strain CIN8, active compounds read low 0.982 | locus YER015W, strain faa2, active compounds read low 0.996 | locus YER016W, strain bim1, active compounds read low 0.997 | locus YER110C, active compounds read low 0.98 | locus YER111C, strain swi4, active compounds read low 1 | locus YER155C, strain BEM2 (second series), active compounds read low 1.01 | locus YER155C, strain BEM2, active compounds read low 0.984 | locus YER167W, strain BCK2, active compounds read low 0.964 | locus YFR010W, strain ubp6, active compounds read low 0.979 | locus YGL078C, strain dbp3, active compounds read low 0.968 | locus YGL086W, strain mad1, active compounds read low 0.972 | locus YGL167C, strain pmr1, active compounds read low 0.967 | locus YGL173C, strain kem1, active compounds read low 0.984 | locus YGL227W, strain vid30, active compounds read low 0.988 | locus YGL240W, strain doc1, active compounds read low 1 | locus YGL248W, strain PDE1, active compounds read low 0.988 | locus YGL253W, strain hxk2, active compounds read low 0.993 | locus YGR078C, strain PAC10, active compounds read low 0.999 | locus YGR135W, strain pre9, active compounds read low 0.988 | locus YGR229C, strain SMI1, active compounds read low 1.01 | locus YGR252W, strain gcn5, active compounds read low 1.1 | locus YHR013C, strain ard1, active compounds read low 0.978 | locus YHR027C, strain rpn1, active compounds read low 1 | locus YHR030C, strain SLT2, active compounds read low 0.98 and 1.01 | locus YHR079C, strain IRE1 (second series), active compounds read low 0.966 | locus YHR079C, strain IRE1, active compounds read low 0.971 | locus YHR094C, strain hxt1, active compounds read low 0.952 | locus YHR129C, strain ARP1, active compounds read low 0.98 | locus YHR142W, strain chs7, active compounds read low 0.982 | locus YHR200W, strain rpn10, active compounds read low 0.951 | locus YIL066C, strain RNR3, active compounds read low 0.977 | locus YIL073C, strain SPO22, active compounds read low 0.975 | locus YIL125W, strain kgd1, active compounds read low 0.969 | locus YIR030C, strain dcg1, active compounds read low 0.967 | locus YJL092W, strain hpr5, active compounds read low 0.987 | locus YJL095W, strain BCK1 (second series), active compounds read low 0.987 | locus YJL095W, strain BCK1, active compounds read low 0.974 and 0.981 | locus YJL115W, strain asf1, active compounds read low 0.975 | locus YJL129C, strain trk1, active compounds read low 1.08 | locus YJL134W, strain LCB3, active compounds read low 0.976 | locus YJL154C, strain vps35, active compounds read low 0.98 | locus YJL164C, strain tpk1, active compounds read low 0.994 | locus YJL166W, strain qcr8, active compounds read low 0.986 | locus YJL168C, strain set2, active compounds read low 0.966 | locus YJL187C, strain SWE1 (second series), active compounds read low 0.978 | locus YJR043C, strain POL32, active compounds read low 1 | locus YJR066W, strain TOR1, active compounds read low 0.97
